Among all 1,300 compounds or so, about 420 (32%) were called active. Another 32% or so got no clear call; they are omitted. The call rests on the fitted dose curve; in most records, active means well fitted inhibition curve with a large enough effect; inconclusive means small, poorly fitted or top-dose-only effect; inactive means no such curve, though single readings can be large or run the other way. Some of the results follow.
What follows are compounds tested against C-terminal-binding protein 1 (Homo sapiens) (UniProt Q13363) (assay: qHTS for Inhibitors of the Phosphatase Activity of Eya2: Carboxyl-terminal binding protein (CtBP) Counterscreen for Cherry-picked Compounds). Conditions: purified protein-protein binding, AlphaScreen, 3 h; series mostly up to 46.1 µM; activity change, negative = inhibition: at the top concentration.
Outline: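 AlphaScreen using 25 nM GST-E1A with 25 nM CtBP-6xHIS; compounds at 2.5 nM–46 uM final, 2 h at room temperature, then donor/acceptor beads (20 ug/mL) for 1 h in the dark. Signal normalized to E1A peptide inhibitor (maximum inhibition) and DMSO.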
Further: nearly all actives have a fitted effect of over 65% in size.
On the % scale 0 is the no-effect control and ±100 the full control effect; potency means the concentration at half of the fitted maximal effect.

| SMILES | activity change, negative = inhibition | Potency |
| --- | --- | --- |
| O=C(Nc1ccc2nc(-c3ccco3)c(-c3ccco3)nc2c1)N1CCCC1 | – | 16.9 µM (active) |
| Cc1ccc(OCCSc2nc3ccccc3n2CCC(=O)O)c(C(C)C)c1 | 0.945% (inactive) | – |
| CC(C(=O)c1ccc(Br)cc1)[n+]1cccc2ccccc21 (configuration not stated) | 58.8% (inactive) | – |
| Oc1ccccc1-n1c(-c2ccccc2)ccc1-c1ccccc1 | -11% (inactive) | – |
| COc1cc(N=c2oc3c(C)ncc(CO)c3cc2C(N)=O)cc(OC)c1OC | – | 4.78 µM (active) |
| COc1ccc(CCNC(=O)C(=O)NCc2cccs2)cc1OC | 1.17% (inactive) | – |
| CCOC(=O)C1CCCN(C2=C(NS(=O)(=O)c3ccc(Br)cc3)C(=O)c3ccccc3C2=O)C1 (configuration not stated) | – | 12 µM (active) |
| O=C(C[n+]1ccccc1)c1ccc(O)c(O)c1 | -8.91% (inactive) | – |
| O=c1cc(CSc2ccc(Cl)cc2)nc(-c2ccccn2)[nH]1 | – | 2.13 µM (active) |
| Cn1c(=O)n(CCO)c(=O)c2c1nc(Br)n2Cc1ccccc1 | 7.05% (inactive) | – |
| O=C(CSc1nnc2c(n1)[nH]c1ccccc12)Nc1ccc(S(=O)(=O)Nc2ncccn2)cc1 | – | 5.36 µM (active) |
| Cc1ccc(NC(=O)c2[nH]cnc2C(=O)NN)cc1 | – | 15.1 µM (active) |
| CCSc1nc2ccccc2n1C(=O)c1ccc(S(=O)(=O)N2CCCCC2)cc1 | -13.4% (inactive) | – |
| Cc1cc(C)n2nc(C(=O)NC3CCCc4ccccc43)nc2n1 (configuration not stated) | -1.35% (inactive) | – |
| CCCC(=O)NC(c1ccc(OC)c(OC)c1)c1cc(Cl)c2cccnc2c1O (configuration not stated) | – | 1.69 µM (active) |
| O=C(CSc1ncn[nH]1)N1N=C(c2ccc(Cl)cc2)CC1c1ccco1 (configuration not stated) | -15.7% (inactive) | – |
| Cc1nc(NC(=O)c2ccccc2)sc1-c1cc(C(=O)O)nn1Cc1ccccc1 | -9.01% (inactive) | – |
| CN(C)c1ccc(-c2ccnc3c2CC(C)(C(=O)Nc2ccc(Cl)c(C(F)(F)F)c2)O3)cc1 (configuration not stated) | -29.7% (inactive) | – |
| COc1ccc(NC(=O)c2cc(-c3ccco3)nc3ccccc23)cn1 | -10.6% (inactive) | – |
| COc1ccc(-c2cc(C3CCNCC3)[nH]n2)cc1 | 9.67% (inactive) | – |
| CC1C(c2ccccc2)=Nn2c(=O)n(-c3ccccc3)c(=O)n21 (configuration not stated) | -4.88% (inactive) | – |

| SMILES | activity change, negative = inhibition | Potency |
| --- | --- | --- |
| O=C(Nc1cc(S(=O)(=O)N2CCOCC2)ccc1Cl)c1cc(=O)c2ccccc2o1 | -23.2% (inactive) | – |
| Cc1cc(/C=N/NC(=O)c2ccccn2)c(C)n1-c1cccc([N+](=O)[O-])c1 | – | 15.1 µM (active) |
| CC1CCN(C(=O)Nc2ccc3nc(-c4ccco4)c(-c4ccco4)nc3c2)CC1 | – | 15.1 µM (active) |
| Cc1ccc(Nc2nc(-c3cccnc3)nc3ccccc23)cc1 | -23.4% (inactive) | – |
| COc1ccc(N2CCN(Cc3ccc(Br)s3)CC2)cc1 | – | 15.1 µM (active) |
| CCC(=O)NC(c1ccc(OC)c(OC)c1)c1cc(Cl)c2cccnc2c1O (configuration not stated) | – | 1.69 µM (active) |
| COC(=O)c1ccc(C23CC4(C2)[C@H](CN(CC2CCCCC2)[C@@H]4c2ccccc2)C3c2ccc(Cl)nc2)cc1 (some centres not stated) | -11.6% (inactive) | – |
| O=C(NCCCO)c1ccc2nc(-c3ccco3)c(-c3ccco3)nc2c1 | – | 5.36 µM (active) |
| COc1ccc(Br)cc1CNC(=O)c1ccc2c(c1)N(C)CCS2 | -24.5% (inactive) | – |
| CC1(C)Nc2cccc3c(N=Nc4ccc(N=Nc5ccccc5)c5ccccc45)ccc(c23)N1 | – | 3.38 µM (active) |
| O=c1c2ccccc2c(C=Nc2cccc(S(=O)(=O)NC3=NCCCCC3)c2)c(O)n1Cc1ccccc1 | -6.05% (inactive) | – |
| Cc1cc(OC(=O)c2ccc(Cl)cc2)cc(=O)n1C | -16.9% (inactive) | – |
| COc1ccc(Nc2cc(C(=O)N3CCc4ccccc4C3)c3ccccc3n2)c(OC)c1 | -28.5% (inactive) | – |
| CSCc1cc(N(C)c2ccccc2)nc(-c2ccccn2)n1 | – | 13.5 µM (active) |
| O=c1[nH]c(/C=C\c2ccc(O)cc2)nc(O)c1[N+](=O)[O-] | -9.35% (inactive) | – |
| CC1=C(C(=O)OC(C)C)C(c2ccc(N(C)C)cc2)C2=C(CC(C)(C)CC2=O)N1 (configuration not stated) | -23.9% (inactive) | – |
| O=c1nc(-c2ccccc2)c2cc(Cl)ccc2[nH]1 | – | 13.5 µM (active) |
| Cc1c(CCO)c(=O)n(-c2ccccc2)n1S(=O)(=O)c1c(Cl)cc(Cl)cc1Cl | -25.3% (inactive) | – |
| CC(C)S(=O)(=O)c1cnc(-c2ccccn2)nc1N | – | 13.5 µM (active) |
| Cc1cc(C)c2nc(SCC(=O)N(C)C3CCS(=O)(=O)C3)cc(C)c2c1 (configuration not stated) | 53.7% (inactive) | – |
| CCN(CC)C(=O)CC(c1ccc(OC)cc1)c1c(OC)cc(OC)c2ccc(=O)oc12 (configuration not stated) | 3.43% (inactive) | – |

| SMILES | activity change, negative = inhibition | Potency |
| --- | --- | --- |
| CC(C)c1ccc2oc(-c3ccc(NC(=O)c4ncn[nH]4)cc3)nc2c1 | – | 12 µM (active) |
| COc1ccc(C2NC(C(=O)O)Cc3c2[nH]c2ccccc32)cc1CN1CCN(c2ccc(F)cc2)CC1 (configuration not stated) | -57.3% (inactive) | – |
| Cc1c(CC(=O)NCCCC(=O)O)c(=O)oc2cc3occ(-c4ccccc4)c3cc12 | – | 13.5 µM (active) |
| COc1ccc(C(=O)OCC(=O)Nc2ccc(N3CCOCC3)cc2)cc1 | 7.02% (inactive) | – |
| O=C(Nc1ccc(-c2nc3cccnc3s2)cc1)C1CCCO1 (configuration not stated) | -24.7% (inactive) | – |
| CCN1C(=O)/C(=C2/C=Cc3ccccc3N2CC)SC1=S | – | 4.26 µM (active) |
| Cc1cccc(C)c1Nc1c(-c2ccccn2)nc2ccccn12 | – | 7.57 µM (active) |
| O=C(O)c1c2c(nc3ccc(S(=O)(=O)N4CCC(C(=O)NC5CCCC5)CC4)cc13)CCCCC2 | -4.44% (inactive) | – |
| O=C(COc1ccccc1/C=C1/NC(=O)NC1=O)Nc1ccccc1 | -22% (inactive) | – |
| COc1ccc(-c2cn(Cc3ccc4c(c3)C(=O)c3ccccc3C4=O)nn2)cc1 | -4.47% (inactive) | – |
| NCC(=O)Nc1ccc(Cl)cc1C(=O)c1ccc[nH]1 | -8.63% (inactive) | – |
| COC(=O)c1ccc(CSc2ccc3nnc(-c4ccccn4)n3n2)o1 | – | 7.57 µM (active) |
| COc1ccc2nc(NC(=S)NC(=O)c3ccco3)sc2c1 | -10.3% (inactive) | – |
| COc1ccc(CC(=O)Nc2cccc(Cl)c2C)cc1S(=O)(=O)N1CCOCC1 | -0.0315% (inactive) | – |
| CC(=O)Oc1ccc2nonc2c1OC(C)=O | -6.3% (inactive) | – |
| O=C(CSc1ccc(-c2ccccn2)nn1)N1CCCC1 | – | 8.49 µM (active) |
| Cc1c(CC(=O)N[C@@H](C)C(=O)O)c(=O)oc2cc3occ(-c4ccccc4)c3cc12 | – | 6.75 µM (active) |
| CS(=O)(=O)c1ccc2nc(NC(=O)c3ccccc3Cl)sc2c1 | 8.19% (inactive) | – |
| CCN(Cc1cccc(S(=O)(=O)O)c1)c1ccc(C(=C2C=CC(=[N+](CC)Cc3cccc(S(=O)(=O)O)c3)C=C2)c2ccc(O)cc2S(=O)(=O)O)cc1 | – | 12 µM (active) |
| O=[N+]([O-])c1ccc(/C=C2\C=Cc3ccccc32)cc1 | – | 7.57 µM (active) |
